34 molecules from PubChem BioAssay (NCATS) can be followed below.

Records with an inconclusive call do not appear. A call without a number means that no potency is given here. Active and inactive are the calls of the source. Calls come from the whole dose curve; as a rule, active = well fitted cell-killing curve with a large enough effect; inconclusive = small, poorly fitted or top-dose-only effect, or effect the other way; inactive = no such curve, though single readings can be large or run the other way.

This experiment is described as follows: Cell Viability - LYMP2-004 (AID 966).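 Note: cells exposed to compound for 24 h; nearly all actives have a fitted effect of over 65% in size.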 The settings on record: LYMP2-004 lymphoblastoid cell viability, qHTS; series mostly up to 92.2 µM. Put shortly: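 Cells seeded 2500/well, rested 5 hr at 37 C, dosed across a concentration series, incubated 24 hr at 37 C, then CellTiter-Glo added for 30 min at room temperature and luminescence read. Hill fitting gave AC50.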
(In general: Quantitative high-throughput screening tests each substance at several concentrations.)
Turning to `CCN(C(=O)N(CC)c1ccccc1)c1ccccc1`, the Potency entry is “inactive”.
Regarding `CCNc1cc(O)ccc1C`, the Potency result was “inactive”.
As for `Cc1ccc(C(=O)O)cc1`, the Potency entry was “inactive”.
`C=Cc1ccccn1`: the Potency result is “inactive”.
In the case of `CC(C)C(C)C`, the Potency result was “inactive”.
Consider `CCCCC(=O)N(C)C`, for which the Potency result was “inactive”.
Take `Nc1cc(S(=O)(=O)O)ccc1O`: the Potency entry was “inactive”.
Next, `O=C1OC(=O)c2c(Br)c(Br)c(Br)c(Br)c21`: “inactive”; `BrC(Br)C(Br)Br`: “inactive”.
Turning to `CC(=O)c1ccccn1`, the Potency result was “inactive”.
As for `O=P(O)(OCc1ccccc1)OCc1ccccc1`, the Potency result was “inactive”.
In the case of `CC(N)CN` (centres undefined), the Potency result was “inactive”.
As for `OC1CCCC1`, the Potency entry was “inactive”.
As to `Cc1ccc(N(C)C)cc1`, the Potency entry is “inactive”.
For `OCCO`, the Potency entry is “inactive”.
The entry for `Cc1ccc2nc(-c3ccc(N)cc3)sc2c1S(=O)(=O)O` is “inactive”; for `CCOC(=O)OCC` it is “inactive”; for `Nc1cccc(C(F)(F)F)c1` it is “inactive”.
As to `ClCCl`, the Potency entry was “inactive”.
As to `CN(C)CCCCl`, the Potency entry was “inactive”.
`CC(=O)c1cccc([N+](=O)[O-])c1`: the Potency result was “inactive”.
For the molecule `O=C(O)c1ccccc1Cl`, the Potency result was “inactive”.
With `CSCCC=O`, the Potency result was “inactive”.
Regarding `C=C(C)OC(C)=O`, the Potency result was “inactive”.
Regarding `CCCCCCCCC/C=C/CC1CC(=O)OC1=O` (centres undefined), the Potency result is “inactive”.
On to `Cc1cc(C)cc(O)c1`, for which the Potency entry is “inactive”.
With `CCC(O)C(C)(C)C` (centres undefined), the Potency entry is “inactive”.
`CCCCCCCCC`: the Potency entry was “inactive”.
In the case of `CCCCCCCCCCCCC1CO1` (centres undefined), the Potency entry was “inactive”.
Regarding `CC(=O)c1nccs1`, the Potency entry was “inactive”.
As to `CC/C=C/C#N`, the Potency result is “inactive”.
Consider `NC(=S)NNC(N)=S`, for which the Potency entry was “inactive”.
Regarding `Cc1ccc(C(C)(C)C)cc1`, the Potency entry is “inactive”.
Next, `CC(C)c1ccccc1`: “inactive”.
